# This is a sample that favours compounds with a hit; in the whole collection about 2.9% have one here.
# PI5P4Ka inh: qHTS for Inhibitors of phosphatidylinositol 5-phosphate 4-kinase (PI5P4K). Phosphatidylinositol 5-phosphate 4-kinase type-2 alpha (Homo sapiens), P48426. PI5P4Kalpha enzyme, ADP-Glo luminescence, 60 min; active compounds read low. max response, %. 330,000 tested, 1.2% active. AID 652105, 2013; active = max response of -50% or lower; inconclusive = between -30% and -50%; inactive = -30% or higher; note: value at the top dose of about 77 µM
#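 ADP-Glo luminescence end-point after a 60 min room-temperature kinase reaction. PI5P4Kalpha and substrate in HEPES pH 7.4 buffer with EGTA, 0.1% CHAPS and 5% DMSO; ATP at 5 microM final.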
# POLB inh: qHTS Assay for Inhibitors of DNA Polymerase Beta; P06746; Pol beta primer extension/strand displacement, fluorescence kinetic; Potency, µM (titrated, usually from 114 µM), hits mostly inhibitors; 340,000 tested, 1.3% active
#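 Curves were derived by four-parameter Hill fits of normalized qHTS data. The kinetic fluorescent primer-extension read was taken at 0 and 10 min after 50 nM substrate, following a 15 min room-temperature preincubation of 10 nM enzyme with compounds.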
# 12-LOX inh: Primary qHTS assay for inhibitors of human arachidonate 12S-lipoxygenase (ALOX12): Round 2; Potency, µM (doses to about 108 µM), usual class: inhibitors; 580,000 tested, 1.1% active; purified 12hLO, xylenol orange hydroperoxide absorbance; AID 1671190, 2021
# Target sequence (P18054 whole entry, looked up): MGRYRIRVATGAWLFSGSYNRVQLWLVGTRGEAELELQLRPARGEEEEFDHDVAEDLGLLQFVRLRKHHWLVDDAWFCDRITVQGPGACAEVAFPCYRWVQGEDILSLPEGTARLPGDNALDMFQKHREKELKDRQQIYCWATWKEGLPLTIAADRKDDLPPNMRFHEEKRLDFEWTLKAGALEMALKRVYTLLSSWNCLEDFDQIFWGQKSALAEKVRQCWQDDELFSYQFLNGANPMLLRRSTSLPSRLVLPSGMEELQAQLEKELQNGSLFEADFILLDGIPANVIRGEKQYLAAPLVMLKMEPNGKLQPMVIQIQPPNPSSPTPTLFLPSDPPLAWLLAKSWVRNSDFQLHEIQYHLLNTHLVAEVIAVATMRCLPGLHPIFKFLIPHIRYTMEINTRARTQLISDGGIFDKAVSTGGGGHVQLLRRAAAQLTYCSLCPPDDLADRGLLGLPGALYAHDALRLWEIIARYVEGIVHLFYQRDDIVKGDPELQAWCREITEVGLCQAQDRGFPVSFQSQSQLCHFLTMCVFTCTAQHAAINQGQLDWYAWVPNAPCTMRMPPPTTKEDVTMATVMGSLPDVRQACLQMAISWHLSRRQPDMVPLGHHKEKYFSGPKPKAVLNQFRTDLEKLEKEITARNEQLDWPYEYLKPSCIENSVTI
#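 Hydroperoxide product was detected by ferrous iron/xylenol orange as the 573 to 405 nm absorbance ratio. Arachidonic acid at 40 uM (final) was turned over for 30 min at room temperature by 150 nM human 12hLO, pH 7.0 Hepes buffer, after 15 min compound preincubation.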
# Pol kappa inh-1: qHTS for Inhibitors of Polymerase Kappa. purified Pol kappa, fluorescent DNA synthesis assay, 10 min. Potency, µM (doses to about 107 µM), most hits filed as inhibitors. 400,000 tested, 0.53% active. DNA polymerase kappa (Homo sapiens), Q9UBT6
#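 First, compounds were pin-transferred onto 10 nM Pol kappa. After 15 min at room temperature, substrate was added to 50 nM final. Fluorescence was then measured kinetically at 0 and 10 min.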
# POLI inh: qHTS for Inhibitors of Polymerase Iota; Potency, µM (highest dose often 115 µM), hits mostly inhibitors; AID 588590, 2011; Pol iota fluorescent replication assay, 10 min; 390,000 tested, 1% active
#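 Fluorescent replication assay read twice, at 0 min and 10 min after adding 50 nM (final) substrate. Enzyme (10 nM) and compounds were first incubated 15 min at room temperature; enzyme-free buffer wells were negative controls.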
# Pol eta inh-1: qHTS for Inhibitors of Polymerase Eta | 390,000 tested, 1.2% active | Potency, µM (highest dose often 114 µM), hits mostly inhibitors | recombinant Pol eta, fluorescent DNA replication assay | DNA polymerase eta (Homo sapiens), Q9Y253
#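 Pol eta at 10 nM preincubated with compounds 15 min at room temperature; reaction started with fluorescent substrate (50 nM final) and read kinetically at 0 and 10 min.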
# GALK inh confirm: Confirmation Assay for Inhibitors of Human Galactokinase (GALK); shares compounds with Pol eta inh-1; purified GALK, Kinase-Glo ATP depletion luminescence; Potency, µM (series often up to 115 µM), actives largely listed as inhibitors; 150 tested, 70% active; AID 2015, 2009
# GALK redox cs: Confirmatory Assay for Inhibitors of Human Galactokinase (GALK): Phenol-HRP redox assay counterscreen; Phenol red-HRP H2O2 redox cycling, absorbance 600 nm; AID 2035, 2009; 150 tested, 40% active; shares compounds with Pol eta inh-1; Potency, µM (titrated, usually from 115 µM), usual class: inhibitors
# HEK293 tox: Secondary Assay for Inhibitors of Human Galactokinase (GALK): HEK-293 Cell Viability Assay; shares compounds with Pol eta inh-1; 170 tested, 10% active; Potency, µM (doses to about 46.1 µM), usual class: inhibitors; HEK-293 viability, ATP luminescence (CellTiter-Glo), 24/48 h
# Pol kappa inh-2: qHTS for Inhibitors of Polymerase Kappa: Confirmatory Assay for Cherry-picked Compounds. shares compounds with Pol eta inh-1. 920 tested, 76% active. purified Pol-kappa, fluorescent strand-displacement substrate. Potency, µM, hits mostly inhibitors
# Pol eta inh-2: qHTS for Inhibitors of Polymerase Eta: Confirmatory Assay for Cherry-picked Compounds; 2,600 tested, 64% active; AID 720502, 2013; shares compounds with Pol eta inh-1; Pol eta primer extension, TAMRA/BHQ fluorescence, 10 min; Potency, µM, actives largely listed as inhibitors
# A number is an active result; i = inactive; ? = inconclusive; nt = no result given. Unless noted, calls come from the whole dose curve; as a rule, active = well fitted curve in the direction sought with a large enough effect; inconclusive = small, poorly fitted or top-dose-only effect, or another doubt; inactive = no such curve, though single readings can be large; an effect the other way counts as inactive or inconclusive.
SMILES,PI5P4Ka inh,POLB inh,12-LOX inh,Pol kappa inh-1,POLI inh,Pol eta inh-1,others
COc1ccc(C2=Nn3c(nnc3-c3ccccc3OC)SC2)cc1O[C@H]1CCOC1,nt,nt,nt,nt,nt,nt,Pol kappa inh-2=2.7
COc1ccc(-c2cc(N3CCCN(C(=O)c4ccc(C)c(C)c4)CC3)n[nH]2)cc1,nt,nt,i,nt,nt,nt,
CC(C)NC(=O)c1cccc2c1CCCN2Cc1nc(-c2cccc(Cl)c2)no1,nt,nt,i,nt,nt,nt,
COc1cccc(OC)c1C(=O)OCc1ccccc1C#N,nt,nt,i,nt,nt,nt,
CCN1CCc2c(sc(NC(=O)CSc3ccccc3)c2-c2nc3ccccc3s2)C1,nt,i,?,i,i,i,
O=[N+]([O-])c1ccc(SNc2ccccc2)c([N+](=O)[O-])c1,i,nt,i,i,i,i,
CCCCN(CCCC)c1nc2c([nH]1)c(=O)[nH]c(=O)n2C,nt,nt,i,nt,nt,nt,
O=C(O)c1cccc(COc2ccc(Cl)cc2)c1,nt,nt,i,nt,nt,nt,
COc1ccc2cnn(CC(=O)N3CCN(Cc4ccccc4)CC3)c(=O)c2c1OC,nt,nt,i,nt,nt,nt,
Cc1ccc(C(=O)COC(=O)c2cc(=O)[nH]c3ccccc23)cc1C,i,i,i,i,i,50µM,Pol eta inh-2=67
CCOc1cc(/C=C(/C#N)c2nc3ccccc3[nH]2)ccc1OCc1ccc(C(=O)O)o1,i,40µM,i,?,i,7.9µM,Pol kappa inh-2=34;Pol eta inh-2=30
CCc1cccc(CC)c1NC(=O)CN1C(=O)C(=O)c2ccccc21,nt,i,i,i,i,i,
Cc1ccc(NC2=C/C(=N/S(=O)(=O)c3cccs3)c3ccccc3C2=O)cc1C,i,i,i,i,i,i,
CC(C)CCC[C@](C)(O)c1ccc(C(=O)O)cc1O,i,nt,?,nt,nt,nt,
Nc1nccnc1C(=O)NCC1CCOC1 (centres undefined),nt,nt,i,nt,nt,nt,
COc1ccccc1OCCn1c(SCC(=O)O)nc2ccccc21,i,28µM,?,79µM,?,22µM,Pol kappa inh-2=34;Pol eta inh-2=?
O=C(NC1CCCC1)C(Sc1ccccn1)c1ccccc1 (centres undefined),nt,nt,i,nt,nt,nt,
Cc1ccc(C2C=C(c3ccccc3)Nc3nc(NS(=O)(=O)c4ccc(C)cc4)nn32)cc1 (centres undefined),nt,i,i,i,i,?,Pol kappa inh-2=?
COc1cccc(C(=O)Nc2oc3ccccc3c(=O)c2-c2cccc(C)c2)c1,nt,nt,i,nt,nt,nt,
COc1ccc2cc(C(N)=O)c(=Nc3ccc(C)cc3)oc2c1,i,i,i,i,i,i,GALK inh confirm=i;GALK redox cs=i;HEK293 tox=?
CN(C)S(=O)(=O)c1ccc(Cl)c(NC(=O)COC(=O)/C=C/c2ccco2)c1,i,?,i,i,?,?,Pol eta inh-2=?
